# Screening results: PubChem, The Scripps Research Institute Molecular Screening Center
# FBW7 act: FBW7 E3 ligase activators, primary screen, biochemical, AlphaScreen, human. F-box/WD repeat-containing protein 7 (Homo sapiens), Q969H0. AlphaScreen FBW7–phospho-cyclin E peptide binding, activator screen. normalized activity (activation), % at 26.1 µM. 650,000 tested, 0.13% active. AID 1259310, 2017; in the data active means normalized activity above about 1.9%;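 further: purified mutant Fbw7 with reduced substrate affinity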
# TEAD-YAP inh: TEAD-YAP interaction inhibition, primary screen, TEAD-YAP interaction inhibitor project, luminescence, HEK-TIYL cells; AID 1259422, 2018; inhibition, % at 9.12 µM; TEAD-Gal4/YAP UAS-luciferase luminescence; 640,000 tested, 1.4% active; in the data active means inhibition above about 32%;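 further: 0% = median of test compound wells and 100% = reference inhibitor wells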
# GPR151 activ: activators of human GPR151, primary screen, cell-based, PathHunter beta-arrestin, luminescence | G-protein coupled receptor 151 (Homo sapiens), Q8TDV0 | PathHunter beta-arrestin GPR151 cells | activation, % at 11.2 µM | 650,000 tested, 1% active; in the data active means activation above about 4.9%;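 further: 0% = median of compound wells and 100% = cells with positive control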
# MITF primary: MITF inhibitors, primary screen, biochemical, AlphaScreen, human; Microphthalmia-associated transcription factor (Homo sapiens), O75030; AlphaScreen MITF homodimerization, bead proximity signal; inhibition, % at 2.6 µM; 650,000 tested, 0.91% active; AID 1259374, 2018; in the data active means inhibition above about 50%;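 further: 0% = vehicle wells with protein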
# GPR151 confirm: GPR151 activators, triplicate retest, confirmation, cell-based, PathHunter beta-arrestin, luminescence | shares compounds with GPR151 activ | GPR151 PathHunter beta-arrestin cells, 90 min; % of EA-reagent control over plate median | activation, % at 11.2 µM | 6,700 tested, under 10 active;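 active means mean percent activation across replicates above the confirmation screen cutoff of 4.91%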
# GPR119 counter: GPR119 activators in beta-arrestin cells, counter-screen for GPR151 activator project, cell-based, PathHunter beta-arrestin, luminescence, triplicate; shares compounds with GPR151 activ; 90 min; 0 = compound-well median, 100 = enzyme-acceptor control; activation, % at 11.2 µM; 6,700 tested, 0.3% active;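 active means mean percent activation in the counterscreen above 29.09%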;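 further: counterscreen on off-target GPR119 to flag nonselective hits from the GPR151 activator screen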
# Target sequence (Q8TDV5 whole entry, looked up): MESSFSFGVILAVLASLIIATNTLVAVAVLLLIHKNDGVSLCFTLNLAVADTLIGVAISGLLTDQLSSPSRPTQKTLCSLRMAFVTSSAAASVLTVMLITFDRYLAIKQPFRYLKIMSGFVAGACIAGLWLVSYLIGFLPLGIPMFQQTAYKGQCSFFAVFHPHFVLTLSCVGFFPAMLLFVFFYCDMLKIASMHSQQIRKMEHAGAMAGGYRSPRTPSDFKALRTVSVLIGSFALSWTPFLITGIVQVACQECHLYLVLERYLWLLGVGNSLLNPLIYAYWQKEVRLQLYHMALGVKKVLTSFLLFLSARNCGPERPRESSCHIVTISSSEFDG
# Active calls of the source: *; . = no result shown; ! = not active in a repeat. Rows were chosen to be rich in hits. Some 3.5% of all compounds tested hit in one or more screens of this group.
SMILES,FBW7 act,TEAD-YAP inh,GPR151 activ,MITF primary,GPR151 confirm,GPR119 counter
CC(=O)N1CCN(C(=O)c2ccc3c(c2)OCO3)CC1,0,3,5.5*,-2,0,-3
Cc1ccc(NS(=O)(=O)c2c(C)ccc3nsnc23)cc1,1,6,5.2*,12,-1,-1
COc1ccc(-c2cccc(C(=O)NCCN(C(C)C)C(C)C)n2)cc1,0,6,8.8*,-3,0,3
COc1ccc(NC(=O)CN2C(=O)C(c3ccccc3)Oc3cccnc32)cc1OC (stereo not drawn),0,-3,6.3*,-4,0,0
C=CCNC(=S)N/N=C(\C)c1ccc2ccccc2c1,0,4,0,10,.,.
O=C(O)c1cc(-c2cccs2)nc2nc(N3CCCCC3)sc12,0,11,-2,2,.,.
CCn1c(SCC(N)=O)nc2ccc(Br)cc2c1=O,0,-2,5.4*,1,0,-5
c1ccc2c(OCCCCN3CCOCC3)cccc2c1,0,-19,-1,27,.,.
O=C(NCCc1ccc(O)cc1)c1csc(-c2cccs2)n1,0,-3,6.4*,36,0,5
COC(=O)c1ccccc1NC(=O)C(C)N(c1cc(C)cc(C)c1)S(C)(=O)=O (stereo not drawn),0,12,0,-4,.,.
CCCCCCCc1c2c(C)c(C(=O)OCC)nc-2cc2n1C(C)C(C)=C2C (stereo not drawn),0,29,1,3,.,.
O=C(CCCOc1ccccc1)Nc1ccccc1C(=O)N1CCOCC1,0,8,9.4*,4,0,12
O=C1CC(NCCCc2ccccc2)C(=O)N1c1ccc(Br)cc1 (stereo not drawn),0,-1,11*,-1,-1,-4
O=C(COc1ccccc1)NC(=S)Nc1ccccn1,0,0,6.6*,8,0,2
CC1(C)OC(=O)N2CCN3C(=O)OC(C)(C)C3(C)C(Br)=C21 (stereo not drawn),0,7,6.0*,7,-1,-3
Cc1cc(NC(=O)c2cc(-c3ccccc3O)no2)nn1CC(=O)N1CCOCC1,0,-8,5.6*,6,1,5
COc1cccc(CN(C)CCc2ccccn2)c1OC,0,-2,-1,41,.,.
Cc1ccsc1C(=O)NCc1ccc(Cl)cc1,0,4,-1,9,.,.
CCOC(=O)c1c(C)[nH]c(C(=O)C(C)Nc2ccccc2OCC)c1C (stereo not drawn),0,-3,0,5,.,.
CCOc1ccc(/C=N/NC(=O)c2cccs2)cc1,0,-40,-5,3,.,.
Cc1ccc(NS(=O)(=O)c2ccc(-n3cccn3)cc2)cc1C,0,2,3,2,.,.
O=C(Nc1ccc2[nH]ncc2c1)C1CCN(C(=O)C(O)c2ccc(Br)cc2F)CC1 (stereo not drawn),1,11,-1,26,.,.
CCOc1ccc(CCN2C(=O)CCC2(C)C(=O)NCc2cccnc2)cc1OCC (stereo not drawn),0,-6,0,9,.,.
N#CC(C#N)=C1C=CC=CN1/C(=C\c1ccc(F)cc1)C(=O)c1ccccc1,1,-15,0,16,.,.
CC(C)(C)OC(=O)C(Cl)(C(=O)OC(C)(C)C)c1ncc([N+](=O)[O-])cc1[N+](=O)[O-],0,55*,14*,5,0,13
COc1ccc(CCC(C)NCCCn2ccnc2)cc1 (stereo not drawn),0,4,-1,43,.,.
CC(=O)NC12CC3CC(CC(CC(=O)O)(C3)C1)C2,0,3,2,-1,.,.
CC1(C)C2CC[C@]3(C)C(C(=O)C=C4[C@@H]5C[C@@](C)(C(=O)O)CC[C@]5(C)CC[C@]43C)[C@@]2(C)CC[C@@H]1OC(=O)CCC(=O)O (stereo partly drawn),0,0,5.2*!,10,1,5
COC(=O)C1=C(C)N(c2cccc(OC)c2)C(=O)C1,0,3,1,-18,.,.
